# Only some compounds are listed: those with a hit (about 4.7% of all), similar ones and a draw of the others.
# SKKanGAS inh: SKKanGAS growth inhibition. inhibition, % at 7.5 µM. 300,000 tested, 1.3% active. AID 1662. S. pyogenes SKKanGAS, kanamycin growth, BacTiter-Glo, 6 h;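 active means mean replicate score, as percent of positive control median, at least 50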;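 further: strain carries kanamycin resistance gene driven by streptokinase promoter and grows in 40 µg/ml kanamycin; loss of luminescence reflects streptokinase promoter inhibition or plain growth inhibition; 0% = median of DMSO wells and 100% = positive control at its reference dose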
# TIM10 inh: growth inhibitors of TIM10 yeast strain | S. cerevisiae TIM10 strain growth, BacTiter-Glo luminescence, 24 h | inhibition, % at 10 µM | 330,000 tested, 1.4% active | AID 463195;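 active means inhibition of 40% or more at the single tested concentration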;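 further: wild-type TIM10 isogenic control strain grown at permissive 25 °C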
# PfHsp90 yeast 2: inhibits growth of yeast expressing Plasmodium falciparum Hsp90; inhibition, % at 9.4 µM; 310,000 tested, 0.32% active; AID 504621; S. cerevisiae expressing PfHsp90, BacTiter-Glo ATP, 48 h; yeast lacking PDR1 and PDR3 efflux regulators;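 active means every replicate shows inhibition above about 80%, whatever the replicate mean, limit read from the data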;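 further: 0% = DMSO neutral controls and 100% = 20 µM radicicol positive controls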
# tim10-1 inh: tim10-1 yeast growth inhibition | S. cerevisiae tim10-1 ts strain growth, BacTiter-Glo, 24 h | inhibition, % at 20 µM | 330,000 tested, 2.2% active | AID 463190;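 active means inhibition of at least 40%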;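 further: mutant grown at 25 °C; 0% = DMSO wells with yeast and 100% = wells holding no yeast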
# tim23-1 inh: growth inhibitors of tim23-1 mutant yeast. S. cerevisiae tim23-1 growth, BacTiter-Glo luminescence, 24 h. inhibition, % at 20 µM. 330,000 tested, 1.3% active;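 active means growth inhibition of the mutant yeast at or above 50%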;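 further: temperature-sensitive mutant grown at 25 °C; plate controls were DMSO-treated mutant yeast for no effect and medium wells lacking yeast for full effect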
# ATG4B inhibitor: blocks human ATG4B protease cleavage of LC3 substrate. Q9Y4P1. ATG4B cleavage of LC3-PLA2, NBD-HPC fluorescence, 1 h. inhibition, % at 8.33 µM. 340,000 tested, 0.51% active. AID 504462; in the data active means inhibition above about 40%
# Target sequence (Q9Y4P1 whole entry, looked up): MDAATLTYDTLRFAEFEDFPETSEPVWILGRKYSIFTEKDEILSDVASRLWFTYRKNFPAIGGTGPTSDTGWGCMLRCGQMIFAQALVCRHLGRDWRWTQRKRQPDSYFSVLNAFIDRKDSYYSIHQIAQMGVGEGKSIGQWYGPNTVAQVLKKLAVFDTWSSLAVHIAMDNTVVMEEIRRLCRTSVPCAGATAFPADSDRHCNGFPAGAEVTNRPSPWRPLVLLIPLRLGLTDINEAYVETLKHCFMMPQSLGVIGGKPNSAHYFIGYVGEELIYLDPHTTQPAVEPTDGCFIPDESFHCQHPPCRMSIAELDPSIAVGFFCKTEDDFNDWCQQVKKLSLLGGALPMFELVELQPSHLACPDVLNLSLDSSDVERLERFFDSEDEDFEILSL
# TIM10 conf: confirmation of TIM10 yeast growth inhibitors. inhibition, % at 10 µM. 4,600 tested, 63% active. shares compounds with TIM10 inh. S. cerevisiae tim10 strain growth, BacTiter-Glo luminescence, 24 h;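 active means inhibition of yeast growth at or above a set limit in either of two replicates at 10 µM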;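 further: this counterscreen used the strain with wild-type TIM10; 0% = yeast with DMSO and 100% = medium wells lacking yeast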
# tim23-1 confirm: tim23-1 yeast growth inhibition, confirmed; inhibition, % at 20 µM; S. cerevisiae tim23-1 growth, BacTiter-Glo luminescence, 24 h; AID 463218; 4,400 tested, 83% active; shares compounds with tim23-1 inh;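 active means inhibition above about 39% in either of two replicate wells at 20 µM, limit read from the data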;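 further: temperature-sensitive tim23-1 mutant grown at 25 °C; 0% = DMSO wells with yeast and 100% = medium wells without yeast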
# * marks the source's active call; other numbers are inactive results; nt = no result shown.
SMILES,SKKanGAS inh,TIM10 inh,PfHsp90 yeast 2,tim10-1 inh,tim23-1 inh,ATG4B inhibitor,TIM10 conf,tim23-1 confirm
O=c1oc(-c2cccs2)nc2c1cnn2-c1ccccc1,-4,47*,-19,38,51*,3,34*,47*
COc1cc(OC)cc(C(=O)N2CCN(Cc3ccccc3C(F)(F)F)CC2)c1,-3,16,-36,28,35,13,nt,nt
CC(C)C(c1nnnn1C1CCCCC1)N1CCc2ccccc21 (stereo unspecified),0,46*,17,29,-7,-1,31*,nt
COc1ccc(-c2nnc(Sc3nc4ccccc4o3)c3ccccc23)cc1,3,42*,15,27,52*,-9,36*,42*
Cc1ccc(-c2c(C)n([O-])c3c([n+]2=O)CCCCC3)o1,-7,-13,nt,-2,-5,3,nt,nt
CC(C)(C)n1nc2c(c1NC(=O)c1ccc(Br)cc1)CS(=O)C2 (stereo unspecified),-7,-6,7,-7,-2,14,nt,nt
O=C(/C=C/c1ccccn1)c1cc(Cl)cc(Cl)c1O,-2,61*,-4,37,63*,-1,53*,24
COC(=O)c1ccccc1NC(=S)NC(=O)c1ccc(C)cc1,-1,51*,4,26,60*,16,15,45*
O=C(NCCN1CCN(c2ccccc2F)CC1)C1c2ccccc2C(=O)N2CCc3ccccc3C12 (stereo unspecified),7,-3,8,6,8,-9,nt,nt
CCOC(=O)c1cnc(-n2nc(C)cc2C)nc1NCc1ccccc1,89*,43*,4,36,40,-10,39*,nt
Cc1ccc(-c2csc3nc4c5ccccc5c(NCCCN(C)C)nn4c(=O)c23)cc1,10,30,5,24,39,14,nt,nt
O=C1c2ccccc2C(=O)c2c1ncn2-c1ccccc1,-13,46*,-43,39,50,15,4,45*
CCC(C)c1ccc(NC(=O)c2[nH]c(C)c(C(C)=O)c2C)cc1 (stereo unspecified),-10,43*,-13,40,53*,-4,29,52*
Nc1ccc(C(=O)OCCCc2nc3cc4ccccc4cc3[nH]2)cc1,6,-3,4,-9,-30,-13,nt,nt
COc1ccc2c(c1)c(C(=O)N/N=C/c1cn(C)c3ccccc13)c(C)n2C,5,28,-38,27,26,-20,nt,nt
O=C1/C(=C/c2cccs2)Cc2ccccc21,-6,48*,9,20,51*,30,-48,70*
CC(=O)Nc1nc2ccc(S(=O)(=O)N3CCCC3)cc2s1,-2,15,12,11,21,-5,nt,nt
CCOC(=O)C1=C(CN2CCC(C)CC2)NC(=O)NC1c1ccc(Cl)cc1 (stereo unspecified),-3,5,-15,12,14,-1,nt,nt
Cc1ccc(NC(=O)COC(=O)c2ccc([N+](=O)[O-])s2)c(C)c1,-4,35,1,38,-54,-15,nt,nt
COCc1ccc(C(=O)Nc2ccc(C(=O)O)cc2)o1,0,1,1,-3,15,-6,nt,nt
COc1cccc(/C=N/NC(=O)CNC(=O)COc2ccccc2)c1O,2,-5,-4,13,-6,-4,nt,nt
Cn1c(SCC(=O)N/N=C/c2ccc([N+](=O)[O-])s2)nnc1-c1ccc(Cl)cc1,0,81*,105*,23,62*,-7,-23,65*
COc1cc(C=O)ccc1OCc1ccncc1,-8,13,-10,15,0,-4,nt,nt
COC(=O)/C(=C(/F)Sc1cc(C)c(O)c(C)c1)C(F)(F)F,3,42*,-29,32,54*,1,30,52*
NC(=S)N/N=C/c1ccc2ccccc2c1,-24,40*,10,24,30,1,28,nt
Cc1cccc(N=N/C(=C\O)C(=O)c2cccs2)c1,0,43*,-56,38,58*,27,45*,60*

# High-throughput results from PubChem BioAssay.
